TrxR1 inh – qHTS Assay for Inhibitors of Mammalian Selenoprotein Thioredoxin Reductase 1 (TrxR1): qHTS. Potency, µM (series often up to 114 µM), without a hit: at the highest dose activity change, negative = inhibition, most hits filed as inhibitors. recombinant rTrxR1, NADPH fluorescence consumption, selenite substrate. Thioredoxin reductase 1, cytoplasmic (Rattus norvegicus), O89049. 390,000 tested, 1% active; note: potency is the fitted concentration of half-maximal effect; nearly all actives have a fitted effect of over 65% in size
Target sequence (O89049 whole entry, looked up): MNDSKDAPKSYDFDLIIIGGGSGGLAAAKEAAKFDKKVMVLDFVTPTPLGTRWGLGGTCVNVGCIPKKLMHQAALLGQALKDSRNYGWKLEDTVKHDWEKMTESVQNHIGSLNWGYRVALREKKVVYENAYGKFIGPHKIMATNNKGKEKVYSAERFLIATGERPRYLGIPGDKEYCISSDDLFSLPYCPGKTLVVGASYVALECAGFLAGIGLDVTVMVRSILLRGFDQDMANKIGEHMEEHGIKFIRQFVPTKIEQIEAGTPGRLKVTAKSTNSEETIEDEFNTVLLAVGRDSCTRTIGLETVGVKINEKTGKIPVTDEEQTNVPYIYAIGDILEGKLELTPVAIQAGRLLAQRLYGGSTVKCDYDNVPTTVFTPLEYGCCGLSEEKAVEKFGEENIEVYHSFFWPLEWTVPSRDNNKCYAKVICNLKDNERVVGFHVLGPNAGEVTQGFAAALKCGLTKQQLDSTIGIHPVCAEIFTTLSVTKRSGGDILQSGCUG
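Rat TrxR1 (90 nM in the dispensed reagent) was pre-reduced with 400 uM NADPH for 5 min at room temperature, then incubated with compound for 15 min. After 400 uM selenite was added, NADPH fluorescence (Ex 340/Em 450 nm) was followed for 8 min.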
Six1-Eya2 blk – qHTS Assay for Inhibitors of the Six1/Eya2 Interaction; activity change, % (no concentration beside the values); Homeobox protein SIX1 (Homo sapiens) + Protein phosphatase EYA2 (Homo sapiens), …; AlphaScreen GST-Six1/His-Eya2 binding, biochemical; hits give low values; 360,000 tested, 0.56% active; in the data active = activity change below about -65%; inconclusive = mostly about -30% to -63%
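Six1/Eya2 binding was read as AlphaScreen signal after compounds were pinned into GST-Six1 plus His-tagged Eya2 (5X stock 250/500 nM) in pH 8.0 Tris/NaCl/TCEP buffer, beads added, then incubated 1 h, 37 C, dark.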
Eya2 inh – qHTS Assay for Inhibitors of the Phosphatase Activity of Eya2 | Protein phosphatase EYA2 (Homo sapiens), O00167 | recombinant Eya2, OMFP fluorescence dephosphorylation (OMFP is methylfluorescein phosphate) | Potency, µM (doses to about 76.9 µM), inactives show top-dose activity, negative = inhibition, actives largely listed as inhibitors | 330,000 tested, 0.006% active; note: potency is the fitted concentration of half-maximal effect
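Eya2 (0.2 uM) preincubated 10 min at ambient with compound, then OMFP substrate added at 50 uM; 10 min reaction in 50 mM HEPES pH 7.5, 50 mM NaCl, 5 uM MgCl2, 0.05% BSA, 1 mM DTT. Fluorescence read at Ex 485/Em 525 nm.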
CtBP-E1A blk – qHTS Assay for Inhibitors of the CtBP/E1A Interaction. CtBP / adenovirus E1A interaction (AlphaScreen). AlphaScreen GST-E1A/His-CtBP binding, 1536-well; hits give low values. activity change, % (test concentration not listed). 340,000 tested, 0.49% active; in the data active = activity change below about -65%; inconclusive = mostly about -30% to -63%
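In 5 uL wells, 23 nL compound meets equimolar GST-E1A and His-CtBP (5X stock 125 nM each) for 2 h, 37 °C. Beads (5X, 50 ug/mL) then 1 h, 37 °C, dark.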
TrxR1 substrate – qHTS Assay for Substrates of Mammalian Selenoprotein Thioredoxin Reductase 1 (TrxR1): qHTS; Thioredoxin reductase 1, cytoplasmic (Rattus norvegicus), O89049; purified TrxR1 substrate turnover, NADPH consumption readout; Potency, µM (titrated, usually from 114 µM), without a hit: top-dose activity change, negative = substrate turnover; 390,000 tested, 0.01% active; AID 588456, 2011; note: potency is the fitted concentration of half-maximal effect; nearly all actives have a fitted effect of over 50% in size
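Rat TrxR1, dispensed at 90 nM, was prereduced with 400 uM NADPH (final) for 5 min at ~22 deg C, then incubated with compound 15 min before 400 uM selenite. A first-read NADPH fluorescence drop versus no-compound background flagged substrates.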
GALK inh – qHTS Assay for Inhibitors of Human Galactokinase (GALK); 270,000 tested, 0.007% active; Potency, µM (top dose mostly 57.5 µM), inactives show top-dose activity change, negative = inhibition, actives largely listed as inhibitors; AID 1868, 2009; Purified GALK, Kinase-Glo residual ATP luminescence; note: potency is the fitted concentration of half-maximal effect
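5 nM enzyme, 35 uM ATP, 100 uM galactose, 20 mM HEPES pH8.0, 5 mM MgCl2; 1 h RT; residual ATP by Kinase-Glo Plus luminescence, qHTS format.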
Active calls of the source: *; ? = inconclusive; nt = no result given; [ ] = dose if it differs, or a comment. Hits are enriched below; roughly 1.5% of the tested compounds scored in any of these assays. Unless noted, calls come from the whole dose curve; as a rule, active = well fitted curve in the direction sought with a large enough effect; inconclusive = small, poorly fitted or top-dose-only effect, or another doubt; inactive = no such curve, though single readings can be large; an effect the other way counts as inactive or inconclusive. % is set by controls: 0 for no effect and ±100 for the full control effect.

SMILES	TrxR1 inh	Six1-Eya2 blk	Eya2 inh	CtBP-E1A blk	TrxR1 substrate	GALK inh
CC(C)Nc1ccc(Nc2ccnc3cc4ccccc4cc23)cc1	1%	-70*	-1%	-81*	0%	5%
NC(=O)CSc1nnc(-c2ccco2)n1-c1ccccc1	6%	-2	7%	nt	1%	-2%
Cc1cc(C)c2c(CC(=O)Nc3ccccc3C(F)(F)F)coc2c1	20%	nt	nt	nt	2%	nt
N#Cc1ccc(CSc2nnc(Cc3cccs3)n2Cc2ccco2)cc1	40µM*	-12	22%	-2	-5%	0%
CCN(CC)c1ccc(/C=N/NC(=O)c2ccc3nc[nH]c3c2)c(O)c1	-3%	?	4%	-75*	-1%	nt
Fc1ccc(NC(=S)NCc2ccccc2Cl)cc1	-9%	9	3%	15	-5%	0%
COc1ccc(OCc2ccc(-c3nc(C#N)c(NCc4ccc(F)cc4)o3)o2)cc1	15%	nt	nt	nt	2%	nt
Cc1cccc(NC(=O)CSc2nc(N)cc(N)n2)c1	8%	-3	0%	-2	7%	0%
Cc1ccccc1NC(=O)c1ccc(C)c(S(=O)(=O)Nc2cccnc2)c1	-7%	4	-5%	8	-4%	-1%
Cc1cccc(/C=N/N(CCO)C2=NS(=O)(=O)c3ccccc32)c1	5%[57.1 µM]	?	7%	-81*	2%[57.1 µM]	0%
CCc1cccc(C)c1NS(=O)(=O)c1c(C(=O)N2CCC(C)CC2)c(C)n(C)c1C	-3%[57.1 µM]	nt	nt	nt	-3%[57.1 µM]	nt
CCc1cccc(C)c1NS(=O)(=O)c1ccc2c(c1)NC(=O)C(C)C(=O)N2 (stereo not given)	20%[57.1 µM]	nt	nt	nt	6%[57.1 µM]	nt
COc1cccc(/C=C/c2cnc3ccccc3n2)c1OC	2%	nt	nt	nt	-4%	nt
O=C1C=CC(=O)N1c1cccc(-c2ccccc2)c1	2.5µM*	1	-2%	-1	7%[57.1 µM]	-2%
CCOCCCNC1=C(Cl)C(=O)c2ccccc2C1=O	7.1µM*	?	0%	?	-20%	4%
CNCc1cc2ccc(C)cc2[nH]c1=O	25µM*	0	-13%	1	8%	3%
CCOC(=O)CSc1nnc(NCC(=O)OC)c(=O)[nH]1	10µM*	10	-16%	-5	3%	1%
COc1ccccc1C(C)NCC(=O)c1c(C)[nH]c2ccccc12 (stereo not given)	20µM*	nt	nt	nt	-3%	nt
CCOc1ccccc1NC(=O)C1=C(C)Nc2ncnn2C1c1ccco1 (stereo not given)	22%[57.1 µM]	nt	nt	nt	1%[57.1 µM]	nt
COc1ccc(N2CCN(CCC(N)=O)CC2)cc1	10%[57.1 µM]	4	-14%	0	10%[57.1 µM]	1%
N#CC(C#N)=C1C=CC=CN1/C(=C\c1ccco1)C(=O)c1ccc(Cl)cc1	0.5µM*	3	-5%	3	-10%	-3%
Cc1[nH]n(-c2ccccc2)c(=O)c1/C=N/NC(=O)COc1ccccc1[N+](=O)[O-]	1%	-79*	6%	-88*	-11%	0%
Cc1ccc(NC(=S)NC(=O)C2CCCC2)cc1C	?	0	-10%	3	-18%	6%
Cc1nc2ncccn2c1-c1csc(Nc2ccccc2)n1	-13%	-80*	-9%	7	-7%	-3%
CCc1ccc(/C=C2/SC(=S)NC2=O)cc1	?	nt	1%	nt	?	nt
SMILES	TrxR1 inh	Six1-Eya2 blk	Eya2 inh	CtBP-E1A blk	TrxR1 substrate	GALK inh
CCCCNC(=O)/C(=C\c1ccc([N+](=O)[O-])o1)NC(=O)c1ccccc1	?	-1	6%	nt	-11%[57.1 µM]	3%
CC(=O)c1ccc(NC(=O)c2noc3c2CCC3)cc1	50µM*	-2	-4%	-9	-10%	-1%
CC(=O)N1CCc2cc(S(=O)(=O)NC(Cc3ccccc3)C(=O)Nc3ccc(Cl)cc3)ccc21 (stereo not given)	5%	nt	nt	nt	-1%	nt
CN1CCN(C(c2ccc(C(F)(F)F)cc2)c2ccc3cccnc3c2O)CC1 (stereo not given)	6.3µM*	?	-2%	-84*	-1%	0%
Nc1cc(OC(=O)c2cccs2)nn1S(=O)(=O)c1ccc(F)cc1	79µM*	?	-31%	-6	4%	-1%
O=C1NC(c2ccccn2)Nc2sc3c(c21)CCC3 (stereo not given)	?	-80*	-10%	-77*	-3%	-2%
O=C(CCN1CCC(c2ccccc2)C1)c1ccccc1 (stereo not given)	?	3	-2%	11	6%[2.29 µM]	1%
CCc1ccc(S(=O)(=O)/N=C2\C=C(Nc3ccc(C(=O)O)cc3)C(=O)c3ccccc32)cc1	-2%	-30	4%	?	-3%	?
O=C(CN1CCN(Cc2ccccc2)CC1)Nc1ccc([N+](=O)[O-])cc1C(=O)Nc1ccccc1F	23%	-11	5%	nt	-3%	1%
O=C(COC(=O)/C=C/c1ccco1)Nc1cc(S(=O)(=O)N2CCOCC2)ccc1Cl	35µM*	-1	9%	-18	-7%	nt
CC(=NNC(=S)N1CCCCC1)c1ccccn1	nt	-87*	nt	-16	nt	nt
O=C(NCc1ccccc1F)C(=O)NCC(c1ccc2c(c1)OCO2)N1CCOCC1 (stereo not given)	19%[57.1 µM]	nt	nt	nt	8%[57.1 µM]	nt
CCOc1ccc(CCNC(=O)C2CCN(C(=O)c3cc4sccc4n3CC)CC2)cc1OCC	10%	nt	nt	nt	3%	nt
CC(C)C(=O)NC(c1ccccc1)c1cc([N+](=O)[O-])c2cccnc2c1O (stereo not given)	-23%	-90*	8%	-91*	-21%	nt
CCOc1ccccc1NC(=O)C(=O)Nc1ccc2nc3n(c(=O)c2c1)CCCCC3	-12%	nt	nt	nt	-8%	nt
O=c1[nH]cnc2nn(-c3ccccc3)nc12	1%	?	-2%	-65*	108%	-1%
Cc1cc(C)cc(NC(=O)c2ccc(CSc3nnnn3C)cc2)c1	7%	-6	-3%	-13	-2%	-2%
CCN1CCN(C(=O)Cn2ncc3c4ccccc4n(Cc4c(C)cc(C)cc4C)c3c2=O)CC1	-18%	nt	nt	nt	-5%	nt
COc1cccc(/C=N/NC(=S)Nc2cccnc2)c1	-10%	1	6%	4	1%	4%

Bioassay records deposited in PubChem BioAssay by National Center for Advancing Translational Sciences (NCATS).
